Shown are actives, neighbours in structure and some others; about 8.3% of the full set was active somewhere.
MCF10A rerep: induces DNA re-replication in MCF 10a normal breast cells | MCF 10A DNA re-replication, Hoechst nuclear intensity, 48 h | Potency, µM (highest dose often 46.1 µM), for the others: top-dose activity, positive = re-replication, most hits filed as activators | 350,000 compounds, 2.9% hits; also: potency is read from the fitted curve at half-maximal effect; % of control where 0% means no effect; nearly all actives have a fitted effect of over 50% in size
Chronic BCR inh: inhibitors of chronic active B-cell receptor signaling; Potency, µM (titrated, usually from 46.1 µM), for the others: at the top dose activity change, negative = inhibition, actives largely listed as inhibitors; ABC-DLBCL IkBa-CBG/CBR reporter, luminescence ratio, 4 h; AID 493014; 340,000 compounds, 0.05% hits; active = well fitted inhibition curve with a large enough effect in the signal ratio, with a control signal flat, not every such curve was filed as active; inconclusive = small, poorly fitted or top-dose-only effect, or effect the other way, or a change in a side signal; the % refers to the signal ratio;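 also: potency is read from the fitted curve at half-maximal effect; plate controls were basal doxycycline-induced cells for no effect and cells given 10 µM MG132 for full effect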
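Concentration-response series (up to 46 uM) were applied to TMD8 dual-reporter cells for 4 h at 37C with doxycycline. Green/red ratio, after filter-overlap correction, defined %Activity; red signal alone was normalised to basal cells and zero luminescence.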
SW480 rerep: induces DNA re-replication in SW480 colon adenocarcinoma cells | 340,000 compounds, 1.8% hits | SW480 DNA re-replication, Hoechst DNA content imaging, 48 h | Potency, µM (top dose mostly 46.1 µM), for inactives: top-dose re-replication activation, actives largely listed as activators; also: potency is read from the fitted curve at half-maximal effect; % of control where 0% means no effect; nearly all actives have a fitted effect of over 55% in size
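Quantitative HTS format with DMSO vehicle controls; 48 hr drug incubation at 37 C, then 40 min Hoechst staining and scanning imager measurement at 405 nm excitation.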
Gal4-VP16 FLuc: counter-screen for ROR gamma inhibitors: Gal4-VP16 reporter; Drosophila S2 Gal4-VP16 UAS-luciferase, luminescence, 20 h; Potency, µM (titrated, usually from 53.6 µM), for the others: at the top dose activity, negative = inhibition, most hits filed as inhibitors; 310,000 compounds, 3.5% hits; AID 2546;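 also: Gal4-VP16 expression switched on by copper sulfate through the metallothionein promoter; potency is read from the fitted curve at half-maximal effect; % is scaled to controls: 0 for no effect and ±100 for the full control effect; nearly all actives have a fitted effect of over 50% in size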
Giardia killer: Giardia lamblia killing. Giardia lamblia trophozoite viability. activity change, % at 7.66 µM, hits read low. 340,000 compounds, 0.15% hits. AID 540267; in the data active = activity change below about -80%; inconclusive = between about -30% and that limit;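 also: parasites exposed to compound for two days anaerobically before the ATP read; % is scaled to controls: 0 for no effect and ±100 for the full control effect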
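ATP-content bioluminescence gauges trophozoite survival. Cells (100/well) receive compound and incubate anaerobically for 48 hrs at 37 deg C; detection reagent follows for 15-30 min at room temperature.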
RORgamma inh: blocks mouse ROR gamma transcriptional activity; 310,000 compounds, 5.4% hits; Potency, µM (highest dose often 53.6 µM), for the others: at the top dose activity change, negative = inhibition, usual class: inhibitors; AID 2551; Drosophila S2 Gal4-RORgamma UAS-luciferase reporter, 20 h; also: potency is read from the fitted curve at half-maximal effect; % is scaled to controls: 0 for no effect and ±100 for the full control effect; nearly all actives have a fitted effect of over 60% in size
Target sequence (P51450 whole entry, looked up, the tested form may be a part): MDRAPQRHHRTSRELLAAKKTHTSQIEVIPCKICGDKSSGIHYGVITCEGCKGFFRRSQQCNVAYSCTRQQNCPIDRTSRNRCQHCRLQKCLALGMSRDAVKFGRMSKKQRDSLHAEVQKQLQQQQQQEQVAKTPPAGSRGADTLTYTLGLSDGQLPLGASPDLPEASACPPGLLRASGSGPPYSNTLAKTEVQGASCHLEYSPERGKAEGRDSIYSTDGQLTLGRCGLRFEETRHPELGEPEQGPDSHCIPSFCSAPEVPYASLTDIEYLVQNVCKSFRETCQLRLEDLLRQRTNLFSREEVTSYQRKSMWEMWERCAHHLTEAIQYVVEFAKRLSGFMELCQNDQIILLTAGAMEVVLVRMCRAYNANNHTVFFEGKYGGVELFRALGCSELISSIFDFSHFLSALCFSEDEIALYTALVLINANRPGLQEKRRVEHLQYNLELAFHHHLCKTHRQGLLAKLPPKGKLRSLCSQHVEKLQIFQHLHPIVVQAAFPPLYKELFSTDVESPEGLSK
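In this cell-based reporter format, copper sulfate (700 uM final) drives Gal4–ROR gamma fusion expression from a metallothionein promoter in Drosophila Schneider cells; compounds preincubated 1 hr, reporter read after 20 hr at ambient temperature.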
* hit, by the source's call; ? = inconclusive; . = no result shown; [ ] = dose if it differs, or a comment. Unless noted, calls follow the shape of the dose curve; as a rule, active = well fitted curve in the direction sought with a large enough effect; inconclusive = small, poorly fitted or top-dose-only effect, or another doubt; inactive = no such curve, though single readings can be large; an effect the other way counts as inactive or inconclusive.

SMILES	MCF10A rerep	Chronic BCR inh	SW480 rerep	Gal4-VP16 FLuc	Giardia killer	RORgamma inh
O=C1N/C(=C\c2nc3ccccc3s2)c2ccccc21	.	-2.5%	.	-14.1%	.	?
CC(Sc1nnnn1-c1ccc(O)cc1)c1nc2ccccc2c(=O)[nH]1 (stereo not drawn)	1.3%	4.8%	?	-3.0%	-12.0	-1.3%
Cc1ccc(NC(=S)NCc2ccccn2)cc1	-3.3%	?	-6.6%	15.8µM*	14.8	3.98µM*
COc1ccc(CC(=O)N/N=C/c2c(C)n(C)c3ccccc23)cc1OC	7.31µM*	?	14.6µM*	-5.7%	6.0	-17.3%
Cc1ccccc1NC(=S)N(CCN1CCCCC1)Cc1ccco1	15.5%	1.1%	2.2%	5.5%	5.6	-38.4%
O=c1c2ccccc2nc(-c2ccc(Cl)cc2Cl)n1O	?	1.2%	?	?	3.8	10µM*
Cn1cc(/C=C2/SC(=O)N(c3ccccc3)C2=O)c2ccccc21	5.0%	1.8%	11.4%	-2.8%	-9.7	4.7%
COc1ccc(NC(=O)C2CC(c3ccc(OC)c(OC)c3)=NO2)cc1OC (stereo not drawn)	13.2%	23.1%	-1.6%	9.5%	-9.9	?
CCNC(=S)Nc1cccc(F)c1C	0.8%	4.1%	-0.5%	-23.8%	-12.5	12.6µM*
Cc1ccc(N2CC(NC(=O)c3cccs3)CC2=O)cc1 (stereo not drawn)	.	14.8%	.	.	.	.
CC(=O)COc1cccc2ccc(/C=C/c3ccc(Br)s3)nc12	18.4µM*	?	10.8%	-5.6%	17.4	?
COc1ccc(OCc2cc(C(=O)N(C)Cc3cc(C4CC4)n[nH]3)no2)c(Cl)c1	21.9%	?	-0.8%	-5.6%	?	?
CCOC(=O)c1c(NC(=O)/C=C\C(=O)O)sc(C)c1-c1ccccc1	20.6µM*	?	?	26.4%	-7.5	?
CC1CC(C)(C)NC(=S)N1CCCC(=O)Nc1ccc2c(c1)OCCO2 (stereo not drawn)	-0.9%	?	-11.8%	-12.4%	-12.6	28.4%
Oc1ccc(Br)cc1-c1cc(-c2ccccc2)n[nH]1	?	12.5%	?	?	-11.9	1.26µM*
S=c1[nH]c(-c2ccccc2)cn1/N=C/c1ccncc1	-2.1%	?	-0.8%	-13.8%	-6.2	6.31µM*
COc1ccc(NC(=O)CSc2nc(C)c3c(c2C#N)CCCC3)cc1	11.9%	-10.0%	11.8%	-3.1%	8.2	-14.6%
O=C(c1cccc(F)c1)N1CCC2(CC1)CCN(c1ccc(-c3ccccc3)cc1)CC2	.	.	.	10.2%	.	-20.1%
NC(N)=NC1=NC(=O)/C(=C/c2ccccc2-n2cccn2)S1	-9.9%	?	5.9%	-7.0%	7.5	-13.9%
COc1ccc(O[C@H]2C=C[C@@H](c3ccccc3)O[C@@H]2CON=C(C)C)cc1	.	.	.	-3.8%[10 µM]	.	8.3%[10 µM]
CCCN1CNC(=S)N(c2ccc(C)cc2C)C1	-3.5%	-0.2%	7.5%	?	3.3	3.98µM*
COC(=O)c1cccc(NC(=S)NCc2ccco2)c1	11.9%	-2.1%	-8.6%	-18.0%	-10.4	?
COc1ccc2c(c1OC)c(=O)n1c3ccc(OC(C)C(=O)NCCCN4CCOCC4)cc3c3ccnc2c31 (stereo not drawn)	5.8µM*	?	18.4µM*	-17.7%	4.5	-29.0%
N#C/C(=C(/O)CN1CCOCC1)c1nc2ccccc2s1	-3.1%	0.1%	-1.7%	-1.0%	18.5	21.7%
Cc1ccc(SCC(=O)OCC(=O)N(C)CC(=O)Nc2ccccc2Cl)cc1C	15.4%	-1.2%	1.3%	-5.4%	-4.9	-21.1%
SMILES	MCF10A rerep	Chronic BCR inh	SW480 rerep	Gal4-VP16 FLuc	Giardia killer	RORgamma inh
O=C(/C=C/c1ccccc1)NC(NC(=S)Nc1cccc(Cl)c1)C(Cl)(Cl)Cl (stereo not drawn)	7.31µM*	21.5%	?	17.8µM*	-11.4	?
Cc1cc(OCc2cc(C(=O)NC(C)c3c(C)nn(C)c3C)no2)cc(C)c1Cl (stereo not drawn)	?	-0.2%	6.9%	6.1%	0.9	8.8%
CC(=O)c1cccc(NS(=O)(=O)c2ccc(C(=O)Nc3ccccc3)cc2)c1	0.5%	?	4.6%	10µM*	-5.1	?
O=C(/C=C/Nc1ccccc1Oc1ccccc1)c1ccco1	14.6µM*	?	-6.5%	-6.6%	16.7	30.5%
S=C1NC[C@H](Cc2cccc3ccccc23)N1CC1CCCCC1	?	-9.5%	-9.1%	5.01µM*	-1.8	0.708µM*
O=C(COc1ccc(Br)cc1Cl)NC(=S)N1CCc2ccccc21	?	?	1.3%	0.708µM*	17.5	0.794µM*
O=C1NC[C@@H](Cc2cccc3ccccc23)N(CC2CCCCC2)C1=O	29.9%	?	-1.0%	-4.3%	-15.5	8.3%
CNc1cc(C)c(C#N)c2nc3ccccc3n12	27.0%	0.3%	?	-8.1%	4.1	16.6%
O=C(Nc1ccc([N+](=O)[O-])cc1)Nn1cnnc1	7.9%	?	-7.9%	-5.8%	-3.7	-12.4%
N#CC(C#N)=Cc1ccc(NC(=O)c2ccc(Br)cc2)cc1	?	-19.7%	?	-29.8%	-16.0	-16.0%
CN1CCN(C(=O)CCN2C(=O)/C(=C\c3ccc(Cl)cc3)SC2=S)CC1	?	?	12.9%	7.7%	?	-19.9%
Cc1ccc(N=C2NC(=O)/C(=C/c3cn(C)c4ccccc34)S2)cc1C	20.6µM*	-0.1%	?	?	-7.2	12.6µM*
CCCCn1c(N)c(N(Cc2ccccc2OC)C(=O)c2ccc([N+](=O)[O-])s2)c(=O)[nH]c1=O	?	2.0%	20.6µM*	.	2.4	.
Nc1ccccc1C(=O)CC(N)C(=O)O (stereo not drawn)	.	.	.	28.2µM*	.	12.6µM*
CC(C)OC(=O)c1ccc(NC(=O)c2cccc(-n3cnnn3)c2)cc1	5.0%	?	-7.9%	.	22.3	.
Nc1cn(C2OC(CO)C(O)C2O)c(=O)[nH]c1=O (stereo not drawn)	-2.4%	0.3%	-40.8%	-1.9%	-7.0	-1.2%
CCC(=O)N(C1=C(NC(C)C)C(=O)c2ccccc2C1=O)C(C)C	5.7%	?	-9.5%	?	-3.0	10µM*
CCOc1ccc(NC(=O)c2cccnc2Cl)c([N+](=O)[O-])c1	7.6%	?	23.1µM*	17.4%	5.4	17.9%
